Data published in PubChem BioAssay AID1508600 (Functional Genomics Laboratory (NCATS/FGL), 2020).
In all, about 53,000 sequences went through this assay and about 3,700 (7%) were called active.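 Rule for the calls: active = gene knockdowns whose robust z-score for IL-1 alpha signal is at least 2 or at most -2, so actives lie on both sides; inactive = the rest.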 The sample as a whole holds a higher share of actives than the screen did.

Test: Components of the Cytosolic LPS Sensing Pathway: Gene Identification via Genome-wide siRNA Screen
Conditions: RAW264.7 macrophages, IL-1a HTRF, actives lie on both sides, screened at 100 nM (by protocol), cells primed 5 h with Pam3CSK4 first
Text: Non-canonical inflammasome activation by cytosolic LPS is a critical component of the host response to Gram-negative bacterial infection, however we lack a comprehensive understanding of the cellular processes that control this pathway. Here we describe a genome-wide siRNA screen to identify genes regulating the mouse macrophage IL-1 alpha response to cytosolic LPS.
RAW264.7 cells were maintained in complete DMEM media, comprising DMEM with 4.5 g/L glucose, 10% FBS (Gemini Bio-Products, West Sacramento, CA), 2 mM Glutamine (Lonza) and 20 mM HEPES (Lonza), hereafter complete DMEM.
The RNAi screen was conducted in 384-well format using the Ambion Silencer Mouse Genome siRNA Library (#4391425), which consists of three unique, nonoverlapping, nonpooled siRNAs for each of 17,000 gene targets. siRNA reagents ([…]) were stamped into 384-well white flat-bottom microplates (Corning, 3570) using a Velocity11 VPrep liquid handling system (Agilent) integrated into a BioCel robotic platform (Agilent) in columns 1-22, leaving columns 23-24 empty for negative (Ambion, Negative control #1) and positive (mouse Casp4) controls, respectively. The median value of each plate's negative control column was used to normalize sample wells, and the positive control was used to assess transfection efficiency and assay performance.
Lipofectamine RNAiMAX Transfection Reagent ([…]; Invitrogen) was added in […] serum-free, antibiotic-free media to plate wells using a Thermo Scientific Matrix WellMate and Microplate Stacker. Plates were incubated for 45 min at room temperature to allow for the sufficient formation of siRNA-lipid complexes. Cells were seeded at a density of 1x10^4 cells per well in 20 microL media containing 20% (vol/vol) FBS without antibiotics. The final concentration of siRNA in each well was 100 nM. Cells were cultured for 48h at 37 degrees C in 5% CO2 before addition of […] of TLR ligand Pam3CSK4 for 5 hours. The medium was then removed, replaced with […] growth media and cell were transfected with […] of LipidA and TransIT-TKO (Mirus) for 24 hour. At the end of the LipidA treatment, […] of supernatant was transferred to a 384 Greiner Bio-one non-binding low volume plate and […] of IL-1a HTRF reagent (Cisbio, 62MIL1APEH) was added and incubated at room temperature overnight. The plates were read on an EnVision plate reader (PerkinElmer). Cell viability was measured by adding 20ul Cell Titer Glo to the original plate and running a luminescence read on the EnVision. The quantified IL-1a signal for each siRNA gene-targeted well was divided by the median of the negative control wells and multiplied by 100 to achieve a negative control normalized value for each well/siRNA. This normalized value was then used to generate a robust z-score by first taking the log of each value and then by subtracting the median and dividing by the […].

z-score, inactive:
GCCGUUUUAAGAUACCGAUTT against Pde1c 0.642, GGCAUCUGUUACCCAGAAUTT against Zfp384 -1.92, GCGAUUCUGUUGUUAGCUUTT against Rln1 0.134, GGAGCUAGCCAACUUCGAUTT against Lsr -0.182, GGAGAAAUGUUGUUGUCUUTT against Kcng3 -0.327, GCUCUCUGAAAGAGUAUUGTT against Khdrbs2 0.963, GGAUCAAAUUACAGAUCUUTT against Eef1e1 1.81, CCUUUAGAGGAAUUCACUUTT against Npas2 -0.576, GGCUUUGAGAGUUUGUCACTT against 2410004B18Rik -1.62, GGUCCUACUUGUUCAUUGATT against Il1rl1 -0.802, GGAUGAUCAUUCUAGCUGUTT against Hormad1 0.836, GCAGAGGAGUGAAUAGAUATT against Dtx3l 0.45, CCACAUACUCUAAUGAAGUTT against Casp1 0.176, GGAAAAGCAGACAUGUGAUTT against Dedd -0.875, GGUAGUGAUCCUCAAAAAATT against Myc 1.84, CCAAAGAGAUAUCCCUCCCTT against Olfr1350 -0.283, GCCUCUAUCUGUACUCUGGTT against Pdk2 -0.944, GGAAGGUAUCUGAGGUCCGTT against 2810408A11Rik -0.106, CCUGCUUAGGACCAUCGACTT against Lrrn2 -0.0914, GGUUUUAAAGCAUCUUCGUTT against Pard6g -0.284, GGAGACCUUCAGCUUGGAATT against Zfp260 0.0537, GGAAUAAAACUUCUGAGAATT against Oog1 -1.66, GAAAAAUCAUGAAGCCAUATT against Olfr203 -0.0109, GCUGCACUUGAAAUCCGAGTT against Atg2b 1.49, GGGAUUUUGUACAUUUUUGTT against Egln3 1.51, GGAUGCAUUUUUUCUGGAATT against Nop53 0.85, CCAUUAUGGGAGGAAGAUUTT against Clvs2 0.969, GCCCUCGGACUGAAAACAATT against Chrm5 -0.227, CGGGUGAUGCCUAUGUCAUTT against Gsn 0.837, GCAAUUUCUGUGUGAAGAATT against Ahcyl1 -0.705, GCUCAAAUGUUCUAAAAGCTT against Acmsd -0.332, CCUCAUCGACAUAAUGAUUTT against Samhd1 -0.0182, GGAAAGGUAAUGCAUCACATT against Rev3l -1.68, GGAAGAUAAAUGUCACAAATT against AA792892 0.392, GGAGAAGAAGGUUCUUGCCTT against Hoxb13 -1.03, CGAAAUUUAACUUGAACAGTT against Toporsl 0.659, GGAGAAAACCUAGAAAUUUTT against Galnt1 0.238, CGCCUUCCUUCAACACGCATT against 1700049L16Rik -1.12, GGUUCGACGAAGAUCAGAGTT against Akap1 -0.634, CGAGUUCAAACCGUCCUCUTT against Sdhc 0.105, GGCAAGAUCCACAAUGAUGTT against Lgals2 -0.996, GCUUAUGAGACUCAUUUAATT against Oser1 0.554, GCAAAUCCCAGCUCAAUGUTT against Zfp810 -1.65, GCAUUUCUACUGGAUUGUGTT against Luc7l2 0.0609, GCAAAUUUAAGAGAAGUUGTT against Dse -0.132, CGGUGGAAAUACCAGGAUGTT against Tshb 0.406, GGCAGAUUCUAAAUAUAGCTT against Itga9 -0.52, CGGUGGAAUUCGUUAGAAGTT against Ireb2 -0.183, GGACUCCAAGAUCAUGGUCTT against Pnck 1.07, GGAAUGGUUUGGUGAGUUUTT against Pramel1 0.859, CGAUUCCAACAAGAAAGUGTT against Togaram2 0.649, GGAUGGUGUUGUGUUUAAATT against Chst2 0.962, CCUAGAAAGAGGACUCAGATT against Abhd12 -0.293, GGUCGUAAAAAUUGAAAUCTT against Lhcgr 0.169, GGAUGAGUUCCUUUUACUATT against Cntnap4 0.285, GCCUUCUGAUAACCUACUATT against Mefv -1.87, GGAUAUGUCGGAAAAAGCCTT against Cfh 0.271, CGAGAAGGGAUUUUAGAAGTT against A830018L16Rik -0.92, CCGCACAUGCUCUCAAAUATT against Polr3d -1.25, CCAAAACUUUCCACUCUAATT against Ttc32 0.175, GGGUGACCUUUCCAGAUGATT against Cldn13 -0.846, GUCAAAGCACCAUUUGAGUTT against Vmn1r8 -0.842, GACGAUCAAGAUAUGAUGGTT against Olfr196 0.259, GGUCCAUACAAGUGUUUGATT against Camk2b -0.15, GGAACACUGGAAGAAAGAUTT against Arhgap35 -1.21, GGCGUAUUUGUCAUUUCUUTT against Dis3l 0.013, GGGCAAUGAAUGACAUUGGTT against Gabrd -0.368, CCAUUUAUGGGUUUUCUCUTT against Taar7b 0.12, GGUGUCAGCUUACCAUUCATT against Triap1 -0.329, GCUGGCUUUAAAAAUAUCUTT against Nt5dc3 0.174, CCUUUAGGUACCACGAGUGTT against Large2 -0.965, CCUCGAACCAAGAUGUUCATT against Pdzrn3 0.851, GCUAACCAGUCAGUUGAUCTT against Mocs1 -0.086, GGCAGUAUGAGAGGUAUUUTT against Entpd7 0.345, GGAAUGACUUUUGAGACAGTT against Cyp1a1 -0.732, GGACCAGAGUAACUUGAAUTT against Zfp128 -0.66, GGAUUUCUACAGGGUGUAUTT against Trim8 -1.19, GGGAGAAAAGGGUCAAAAATT against Marco 0.819, GGAAUUUGAAGCUGUCACUTT against Spata2 -0.433, GCAUCUACUCCCUAUAGACTT against Nin 0.322, GGCCAUCAAGAGUUUCUUUTT against Nr0b1 0.876, GGUUUGGCAGAAGUGCAUGTT against Npff -0.801, GGUAUAUGGACUGGUGGAUTT against Hrh2 0.41, CGAGGAGUUGGAUUUCAGGTT against Dnmbp -0.713, GCUAACUUACCCAAAGAAATT against Tnfaip3 1.41, GGGAUUUAAAGCCAACUUGTT against Sfpq 0.62

z-score, active:
GGCAAAAUAGAGAAAUACATT against Lima1 2.37, CGACUCUUGCCUGUUCGUGTT against Adamtsl5 -2.48, GGCGAGUUCAGGAGUUUACTT against Fmnl1 2.55, GGUGGAGAUUAUUCAUGUUTT against Dpp8 2.31, GCCCAAACGAAAAAUGGCCTT against Abl1 2.95, CCUUCAUGCAACAGCUACUTT against Nckap5l -2.57, GGACGAGUGCCUGUUUUCATT against Med8 4.09, GGUCAAAUGCACCCGAUUATT against Hoxc10 2.44, GGAGCUGGAGAAGUUACUUTT against Amigo3 2.06, GGACAAAGUUGUUCCUUCUTT against Zfp13 -2.62, GCAAUGGACUACUGCUGCUTT against Olfr704 -2.26, GCAGAAAAACAUCCACGACTT against Spn -2.01, GGCAUAGAAGAGAUGACAGTT against Fabp7 -2.18, GCCUUUCUUCUGUCAAUGATT against Olfr281 2.38, GGGACUAAGAUGAAGCUGATT against Fam43a -2.18, GGCUUCUGGACCUCAAACATT against Zfp92 -2.14, CGAAGGCUUCCCUUUUAUCTT against Tmem150b 2.67, GGCAAUUACCCACCCUGUUTT against Mfsd6 -2.57, GCUACUAAACAGGGUGUGATT against Gpsm3 -2.42, GGGAUGAAGUGUUCCAUCCTT against Ccdc187 2.88, CCUAACCACUACCUUAUACTT against H2-DMa 2.43
